Values joined by “and” are separate entries in the source; they are usually repeats but may differ in a detail not shown here. Equal values may be shown once. Inconclusive results are not listed. Some structures have more than one record in an assay (separate samples or runs), and their calls can disagree. Active and inactive are the calls of the source. Calls follow the shape of the dose curve; as a rule, active = well fitted cell-killing curve with a large enough effect in the repeat runs; inconclusive = weak or mixed curves; inactive = no such curve, though single readings can be large or run the other way.
Test: qHTS assay for identifying genotoxic compounds that show differential cytotoxicity against isogenic chicken DT40 cell lines with known DNA damage response pathways - Rad54/Ku70 mutant cell line (AID 743015); also: nearly all actives have a fitted effect of over 60% in size
Conditions: DT40 Rad54/Ku70 mutant viability, CellTiter-Glo, 40 h; series mostly up to 66.8 µM; activity change, negative = cytotoxicity: at the top concentration
Description: National Center for Advancing Translational Sciences [NCATS]
NIH Chemical Genomics Center [NCGC]
U.S. Environmental Protection Agency [EPA]
National Institutes of Environmental Health Sciences [NIEHS]
National Toxicology Program [NTP]
U.S. Food and Drug Administration [FDA]
DNA repair pathways play a critical role in cellular homeostasis by repairing DNA damage induced by endogenous processes and xenobiotics. Isogenic chicken DT40 cell lines deficient in different DNA repair pathways can be used to identify genotoxic compounds and aid in characterizing the nature of the DNA damage induced. Two DNA repair-deficient cell lines with disrupted genes, Rad54/Ku70 or Rev3, were used to screen the Tox21 10K compound library. Possible genotoxicity was based on the presence of a significant increase in cytotoxicity in one or more of the DNA repair-deficient cell lines compared to that observed in the parental DNA repair-proficient cell line. CellTiter Glo viability assay (Promega, Madison, WI) was used to measure cell viability in these cells after compound treatment. This assay includes the data from the Rad54/Ku70 mutant cell line.
Tox21 Assay Protocol Summary:
300 DT40 mutant cells in 5 uL/well were dispensed into white, solid-bottom 1536-well plates using a Multidrop Combi (ThermoFisher Scientific, Waltham, MA) dispenser. After the assay plates were incubated at 37 C/5% CO2 for approximately 0.5 hour, 23 nL of compounds dissolved in DMSO, positive controls or DMSO only was transferred into the assay plate by a pintool work station (Kalypsys, San Diego, CA). The assay plates were incubated at 37 C/5% CO2 for 40 hours. After 5 uL per well of CellTiter-Glo reagent was added into each well of the assay plates, the plates were incubated for 30 min at room temperature and the luminescence intensity of the plates was measured using a ViewLux (PerkinElmer, Shelton, CT) plate reader.
% is scaled to controls: 0 for no effect and ±100 for the full control effect; potency is read from the fitted curve at half-maximal effect.

SMILES	activity change, negative = cytotoxicity	Potency
c1ccc2c(c1)sc1ccccc12	2.97% (inactive)	–
CC(C)(C)N(NC(=O)c1ccc(Cl)cc1)C(=O)c1ccccc1	–	43 µM (active)
CCC1(C2=NCCN2)Cc2ccccc2O1 (stereo not given)	–	6.68 µM (active)
N#CC(C#N)=C(C#N)C#N	-1.08% [at 95.1 µM] (inactive)	–
CCCC1CCCCN1 (stereo not given)	0.437% (inactive)	–
FC(Cl)(Cl)C(F)(Cl)Cl	7.72% [at 95.1 µM] (inactive)	–
Cc1nnc(-c2ccccc2)c(=O)n1N	-2.61% (inactive)	–
OCC1CO1 (stereo not given)	–	inactive
CCOC(=O)c1cn2nc(OP(=S)(OCC)OCC)cc2nc1C	–	38.6 µM (active)
O=C(N/N=C/c1ccc([N+](=O)[O-])o1)c1cc([N+](=O)[O-])cc([N+](=O)[O-])c1O	-2.42% (inactive)	–
C[C@]12C=CC3=C4CCC(=O)C=C4CC[C@H]3[C@@H]1CC[C@@H]2O	–	60.7 µM (active)
c1ccc2c(c1)-c1cccc3cccc-2c13	-10.2% [at 95.1 µM] (inactive)	–
CCCC(C)(COC(N)=O)COC(=O)NC(C)C (stereo not given)	-1.47% (inactive)	–
Clc1ccc(Cl)c(Cl)c1	–	inactive
CC(C)C1(C)N=C(c2ncccc2C(=O)O)NC1=O (stereo not given)	-23.1% (inactive)	–
SCc1ccccc1	-6.48% [at 95.1 µM] (inactive)	–
CN(C)C(=O)Nc1cccc(OC(=O)NC(C)(C)C)c1	0.997% (inactive)	–
C=CCc1ccccc1O	0.234% (inactive)	–
CC(C)(C)OOC(C)(C)CCC(C)(C)OOC(C)(C)C	-9.52% (inactive)	–
CCCCC#N	-1.88% (inactive)	–

SMILES	activity change, negative = cytotoxicity	Potency
CCCCNC(=O)OCC#CI	–	2.72 µM (active) and 969 nM (active)
N#CC1(N=NC2(C#N)CCCCC2)CCCCC1	-12.7% (inactive)	–
CC1(C)[C@H](C(=O)O[C@H](C#N)c2cccc(Oc3ccccc3)c2)[C@@H]1C=C(Br)Br	–	inactive and 43.3 µM (active)
CN1CC[C@]23c4c5ccc(O)c4O[C@H]2[C@@H](O)CC[C@H]3[C@H]1C5	1.73% (inactive)	–
CC(C)(C)NCC(O)c1ccccc1Cl (stereo not given)	2.61% (inactive)	–
O=C(O)c1cc(Cl)ccc1Cl	-2.31% (inactive)	–
CC(Cl)C(=O)O (stereo not given)	-0.505% [at 95.1 µM] (inactive)	–
ClCc1ccccc1Cl	2.76% [at 95.1 µM] (inactive)	–
CCOP(=O)(O)C(N)=O	-9.87% (inactive)	–
C[N+](C)(C)CCOC(=O)C(O)(c1ccccc1)c1ccccc1	1.95% (inactive)	–
CCCCCBr	1.84% [at 95.1 µM] (inactive)	–
Cc1ccccc1	–	inactive
O=S(=O)(Cl)Cl	-2.82% (inactive)	–
CCOP(=O)(SC(C)CC)N1CCSC1=O (stereo not given)	-24% (inactive)	–
CC(C)(C)c1ccc(CCOc2ncnc3ccccc23)cc1	2.16% (inactive)	–
CC(Oc1cc(Cl)c(Cl)cc1Cl)C(=O)O (stereo not given)	5.21% (inactive)	–
O=C1NC(=O)C(=O)C(=O)N1	8.66% [at 95.1 µM] (inactive)	–
CCC1CCC(=O)O1 (stereo not given)	15.5% [at 95.1 µM] (inactive)	–
CCCCCCCCn1sccc1=O	–	3.07 µM (active) and 1.02 µM (active)
CCOC(=O)NC(O)C(Cl)(Cl)Cl (stereo not given)	0.84% (inactive)	–

Source: PubChem BioAssay (Tox21)
